Compound activity as filed in PubChem BioAssay.
Most compounds without a hit are left out; they make up all but 5.5% or so of the library.
ELG1 DNA repair = blocks ELG1-dependent DNA repair in HEK293T cells; 2.3% of 330,000 active; HEK293T ELG1-luciferase reporter, luminescence, 16 h; DNA damage induced by 5-fluorouridine; Potency, µM (series often up to 46.1 µM), usual class: inhibitors; AID 504467; further: nearly all actives have a fitted effect of over 55% in size
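Step one: seed 2,000 cells per well. Step two: pin-transfer compound or DMSO alongside 5-fluorouridine. Step three: incubate 16 hr, 37 °C, 5% CO2. Step four: add ONE-Glo, wait 30 min, read luminescence.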
Giardia kill = kills Giardia lamblia; Giardia lamblia trophozoite viability; activity change, % at 7.66 µM, hits read low; 0.15% of 340,000 active; AID 540267; in the data active means activity change below about -80%; inconclusive means between about -30% and that limit;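 further: parasites exposed to compound for two days anaerobically before the ATP read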
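Giardia lamblia trophozoites (100 cells/well) were incubated with compounds for 48 h at 37 deg C under anaerobic conditions. Viability was read as ATP content by one-step luminescence after 15-30 min at room temperature.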
FBPA coupling cs = counter-screen for Giardia aldolase inhibitors: coupling enzyme system; coupling enzyme system counterscreen, AmpLite Red fluorescence; AID 2472; activity change, negative = inhibition, % at 58.2 µM, hits read low; 0.67% of 290,000 active; in the data active means activity change below about -30%
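Coupling enzymes only (glyceraldehyde-3-phosphate) + compound, at 57.5 uM final, 10 min RT; add substrate/coupling/AmpLite Red mix, 20 min RT; fluorescence ex 525/em 598 nm. Actives flag coupling-system interference.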
Sfp PPTase inh = inhibitors of Bacillus subtilis Sfp phosphopantetheinyl transferase; Q9F4F7; Biochemical Sfp PPTase activity, qHTS; Potency, µM, usual class: inhibitors; 3.5% of 310,000 active;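 further: the enzyme is Sfp with the accession as filed and its product quenches rhodamine fluorescence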
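Reaction rates are the 30-min fluorescence difference (ex 525, em 598 nm) in wells containing 15 nM Sfp, 5 uM rhodamine-CoA and 12.5 uM BHQ-2-YbbR at pH 7.6 with 10 mM MgCl2.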
Numbers stand for hits; n = inactive; u = inconclusive; x = no result shown; ! = repeats disagree. Unless noted, the call rests on the fitted dose curve; in most records, active means well fitted curve in the direction sought with a large enough effect; inconclusive means small, poorly fitted or top-dose-only effect, or another doubt; inactive means no such curve, though single readings can be large; an effect the other way counts as inactive or inconclusive.

SMILES | ELG1 DNA repair | Giardia kill | FBPA coupling cs | Sfp PPTase inh
CCOc1ccccc1C(=O)Nc1ccc2c(c1)C(=O)NC2=O | n | n | n | n
CC1=C(C(=O)OCC(C)C)C(c2cc3c(cc2Br)OCO3)NC(=O)N1C (stereo not given) | n | n | n | n
Cc1ccc(NC(=O)CSc2ccc(-c3ccco3)nn2)cc1 | n | n | n | 20µM
CC(C)NS(=O)(=O)c1ccc(NC(=O)C(C)OC(=O)CCC(=O)c2cccs2)cc1 (stereo not given) | n | n | x | x
O=c1[nH]c(-c2ccc(Cl)cc2)cs1 | u | n | n | n
CCc1sc(-c2cc3ccccc3oc2=O)nc1-c1ccc(C)cc1 | x | n | x | x
Cc1csc(NC(=O)c2ccc3nc[nH]c3c2)n1 | u | n | n | n
C=CC[C@@](C(C)=O)(C(=O)OC)C(NC(=O)OC)c1ccccc1 (stereo not given in full) | x | x | n | n
O=C(O)c1ccc(N2CC3CC(C2)c2cccc(=O)n2C3)c(NC(=S)Nc2ccc(Cl)cc2Cl)c1 (stereo not given) | u | n | n | 50µM
COc1ccc(S(=O)(=O)N2CCC(NC(=O)c3cccnc3)CC2)cc1 | n | n | n | n
O=C(Cc1ccccc1)c1ccccc1C(=O)N1CCCCC1 | n | n | n | n
c1ccc(COc2ccccc2CNC23CC4CC(CC(C4)C2)C3)cc1 | u | n | n | 56µM
COCCCNc1ccc([N+](=O)[O-])cc1C(=O)Nc1cccc(C)n1 | u | n | n | n
CCOC(=O)Cc1csc(SCC(=O)c2c(N)n(CC(C)C)c(=O)n(C)c2=O)n1 | 5.2µM | n | n | n
COc1cccc(NC(=O)Nc2ccncc2)c1 | n | n | n | n
C[C@H](CO)N1C[C@H](C)[C@@H](CN(C)C(=O)Nc2ccccc2)Oc2ccc(NC(=O)Cc3ccccc3)cc2C1=O | n | n | x | x
CCC(C)(C)C1CCC2(CC1)NC(=S)N(c1ccccc1)N2 (stereo not given) | 8.2µM | n | n | 79.4µM
COC(=O)[C@@H](NC(=O)O[C@@H]1C(=O)c2cc(Br)ccc2O[C@H]1c1ccc2c(c1)OCO2)C(C)C | x | x | n | n
O=C(O)C1CC(c2ccccc2)=Nc2ccccc2S1 (stereo not given) | u | n | n | n
O=c1[nH]c(=S)c2ncn(-c3ccccc3)c2[nH]1 | n | n | n | 17.8µM
CCOc1nc(NCc2ccco2)nc(Nc2ccc(OC)cc2)n1 | u | n | n | n
CSc1nc2c(C)c(C)c(C)c(C)c2[nH]1 | n | n | n | n
O=C(NC1CCOc2ccccc21)C1CCCC1 (stereo not given) | n | n | n | n
CCN(C(=O)CN1C(=O)S/C(=C\c2ccc(F)cc2)C1=O)C1CCS(=O)(=O)C1 (stereo not given) | u | n | n | n
COc1ccc(OC)c(C2NC(=O)NC(C)=C2C(=O)OCc2ccccc2)c1 (stereo not given) | n | n | n | n
SMILES | ELG1 DNA repair | Giardia kill | FBPA coupling cs | Sfp PPTase inh
CCOC(=O)c1c(-c2cccc3ccccc23)csc1NC(=O)C1C2CCC(O2)C1C(=O)O (stereo not given) | n | n | n | n
CCOC(=O)C1=C(C)NC(=O)CC1c1cc2c(cc1[N+](=O)[O-])OCO2 (stereo not given) | n | n | -53 | u
Cc1nc(N)sc1-c1csc(Nc2ccc(Cl)cn2)n1 | u | n | n | 20µM
COCCNC(=O)Cn1cc(C(=S)N2CCCCC2)c2ccccc21 | n | n | n | n
Cc1cc2oc(=O)cc(-c3ccccc3)c2c(C)c1-c1ccoc1 | x | x | n | n
CN=C(c1ccco1)n1c(=S)nc(-c2ccco2)n(C)c1=S | n | n | n | 18µM
COc1ccccc1N1C(=O)N(C(C)=O)C2C1Nc1ccccc1N2C (stereo not given) | u | n | -40.3 | n
Cc1ccc2nc(-c3ccc(O)c(O)c3)cn2c1 | u | u | n | 56.2µM
CC1CCN(C(=O)CSc2nc3c(c(=O)n2C)SC(C)C3)CC1 (stereo not given) | n | n | x | n
O=C(c1noc2c1CCc1ccccc1-2)N1CCc2ccccc2C1 | u | x | n | 1µM
Cc1cc(C)c(C)c(S(=O)(=O)N2CCC(C(=O)N3CC(C)CC(C)C3)CC2)c1C (stereo not given) | u | n | x | x
CCOCCCNc1ncnc2c1[nH]c1ccccc12 | 15µM | n | n | n
Cc1ccc(NC(=O)COc2ccc(CCO)cc2-n2nc3ccccc3n2)cc1C | 18µM | n | n | n
Cc1cc(NS(=O)(=O)c2ccc(NC(=O)COc3ccc(C#N)cc3)cc2)nc(C)n1 | n | n | x | x
CCOc1ccc(NC(=O)c2cccnc2SC)cc1 | u | n | n | n
COc1ccc(S(=O)(=O)Nc2ccccc2C(=O)Nc2nc(-c3ccc(F)cc3)cs2)cc1OC | 15µM | n | n | n
O=[N+]([O-])c1ccc(/C=N/Nc2nc(N3CCCC3)nc(N3CCCC3)n2)o1 | u | -95 | n | n
CCCC(=O)NC(=S)N1CCN(c2ccc([N+](=O)[O-])cc2)CC1 | u | n | -31.7 | n
CNC(=O)c1ccc(NC(=O)C2CCN(c3ncnc4sc(C)c(C)c34)CC2)cc1 | 9.2µM | n | n | n
NC1=C(c2ccc(F)cc2)C(=O)CS1 | u | n | n | 79µM
O=C(Nc1ccc2c(c1)CCC2)c1cnn2c1NC(=C1CC1)C=C2C(F)F | x | n | x | x
COc1cc(/C=C/C2=NC(=O)C(C)(C)O2)ccc1O | 26µM | n | n | n
O=C(Nc1nc2ccsc2c(=O)s1)c1ccco1 | u | n | n | u
COc1cc2cnc(-c3ccccc3)c(-c3cccc(C(F)(F)F)c3)c2cc1OC | 13µM | n | x | x
COc1cccc(/C=N/Nc2ncnc3scc(-c4ccccc4)c23)c1OC | 15µM | n | n | n
SMILES | ELG1 DNA repair | Giardia kill | FBPA coupling cs | Sfp PPTase inh
C=CCNC(=O)c1n[nH]c2c1CC(C(C)(C)CC)CC2 (stereo not given) | n | n | x | x
COc1ccc(NC(=O)c2cccc(N3C(=O)C4C5C=CC(C6CC56)C4C3=O)c2)cc1 (stereo not given) | 23µM | n | n | n
O=C(CSc1nnc(-c2ccco2)n1CC1CCCO1)c1ccc(F)cc1 (stereo not given) | n | n | n | 50µM
COc1ccc(OC)c(S(=O)(=O)CC(O)CS(=O)(=O)c2ccccc2)c1 (stereo not given) | n | n | x | n
Cc1[nH]c2ccccc2c1C=NNC(=O)c1cc(-c2cccnc2)nc2ccccc12 | 16µM | n | x | x
Cc1cccc(N(Cc2cc3ccccc3[nH]c2=O)C(=O)c2cccs2)c1 | n | n | n | n
Cc1ccc2cc(CCNS(=O)(=O)c3ccc(Cl)cc3)c(=O)[nH]c2c1C | u | n | n | n
Cc1ccc(NC(=O)CSc2ccc(-c3ccco3)nn2)c(C)c1 | n | n | n | 56µM
Cc1onc(-c2ccccc2)c1C(=O)N1CCN(c2ccc([N+](=O)[O-])cc2)CC1 | x | n | x | x
CCCCCC/C=C/c1ccc(OC)c(C2C3C=CCC(C)C3C(=O)N2Cc2ccccc2)c1 (stereo not given) | x | n | n | n
COc1ccc(-c2nc3cnc(N4CCOCC4)nc3n(C[C@H]3CCCO3)c2=O)cc1 | x | x | n | n
